# Compounds with a hit are over-represented: about 3.4% of the library has one in this group of screens.
# PLK1 PBD inh = inhibitors of human PLK1 polo-box domain binding; Potency, µM, for inactives: max response, negative = inhibition, usual class: inhibitors; Plk1 PBD binding of FITC phosphopeptide, fluorescence polarization; P53350; 2.8% of 360,000 active; note: series mostly up to about 57 µM; % is set by controls: 0 for no effect and ±100 for the full control effect; nearly all actives have a fitted effect of over 65% in size
# GCN5L2 inh = blocks human GCN5L2 histone acetyltransferase. GCN5L2 HAT assay, ThioGlo1 CoA-SH fluorescence. 0.21% of 390,000 active. Q92830. Potency, µM (highest dose often 58.9 µM), for inactives: top-dose activity change, negative = inhibition, actives largely listed as inhibitors; note: % is set by controls: 0 for no effect and ±100 for the full control effect
#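 Preincubate 20nM GCN5L2 with compound 15 min, RT → add 50uM ThioGlo1 + 75uM H3(1-25) + 70uM acetyl-CoA → read fluorescence 0 and 20 min. Primary qHTS; fluorescent artifacts likely.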
# PKM2 activator = PKM2 (human) enzyme activation | P14618 | purified PKM2, Kinase-Glo ATP luminescence, activation; response scale: 0% is enzyme alone, no compound | Potency, µM (titrated, usually from 57.5 µM), for the others: at the top dose activation, actives largely listed as activators | 0.34% of 260,000 active | AID 1631; note: % is set by controls: 0 for no effect and ±100 for the full control effect; nearly all actives have a fitted effect of over 55% in size
#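 Purified hPK-M2 (>95% pure) converted ADP (0.1 mM final) to ATP with 0.5 mM PEP in 50 mM imidazole pH7.2, KCl, MgCl2, Tween 20, BSA; 1 h at room temperature. ATP detected by Kinase-Glo luminescence.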
# VDR inhibitor = vitamin D3 receptor (human) inhibition; 0.93% of 400,000 active; Potency, µM, for inactives: max response, negative = inhibition, most hits filed as inhibitors; VDR-SRC2-3 peptide fluorescence polarization, 2 h; AID 504847; P11473; note: % is set by controls: 0 for no effect and ±100 for the full control effect
# Target sequence (P11473 whole entry, looked up): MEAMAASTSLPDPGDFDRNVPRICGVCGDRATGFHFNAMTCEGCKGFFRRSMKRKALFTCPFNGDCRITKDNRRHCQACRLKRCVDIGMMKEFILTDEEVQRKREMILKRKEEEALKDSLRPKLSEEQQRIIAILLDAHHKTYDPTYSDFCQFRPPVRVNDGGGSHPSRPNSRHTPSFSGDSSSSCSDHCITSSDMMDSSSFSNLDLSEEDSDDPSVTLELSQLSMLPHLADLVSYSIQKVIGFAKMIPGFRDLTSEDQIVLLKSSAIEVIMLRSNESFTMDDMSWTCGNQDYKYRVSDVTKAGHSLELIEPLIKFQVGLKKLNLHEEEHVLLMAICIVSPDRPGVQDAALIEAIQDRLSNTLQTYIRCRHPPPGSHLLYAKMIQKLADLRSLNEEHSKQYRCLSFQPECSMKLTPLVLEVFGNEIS
#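 Two reagent solutions held at 4 deg C in the dark were dispensed, compounds pinned at 23 nl, and the mixture incubated 2 h at room temperature. Read-out: fluorescence polarization of VDR–SRC2-3 peptide binding.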
# Mito fusion act = blocks mitochondrial division or promotes mitochondrial fusion; S. cerevisiae fusion-defective mutant growth rescue, CellTiterGlo 48 h; Potency, µM (series often up to 46.1 µM), for the others: at the top dose growth rescue (activation), actives largely listed as activators; 0.23% of 320,000 active; AID 485298; note: % of control where 0% means no effect; nearly all actives have a fitted effect of over 45% in size
#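 Luminescent cell viability in 1536-well qHTS format served as the measure of rescued growth in ts fusion-mutant S. cerevisiae cultured on non-fermentable YPEG for 48 hours at 37C.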
# GLS inhibitor = blocks human kidney-isoform glutaminase activity. AID 624170. GLS enzymatic activity, qHTS titration. Potency, µM (titrated, usually from 45.5 µM), for inactives: at the highest dose activity change, negative = inhibition, usual class: inhibitors. 0.21% of 410,000 active. O94925; note: % is set by controls: 0 for no effect and ±100 for the full control effect
#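 Assay buffer: 45 mM KH2PO4 pH 8.2, 0.02% Tween-20. hKGA acts on L-glutamine (1 mM solution added); product glutamate is reported by an oxidase/peroxidase Amplex Red coupling, with fluorescence taken at baseline and 30 min.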
# An asterisk follows results filed as active; ? = inconclusive; / = not tested or not shown; [ ] = remark or other dose. Calls come from the whole dose curve; as a rule, active = well fitted curve in the direction sought with a large enough effect; inconclusive = small, poorly fitted or top-dose-only effect, or another doubt; inactive = no such curve, though single readings can be large; an effect the other way counts as inactive or inconclusive. Potency is the fitted concentration of half-maximal effect.
SMILES,PLK1 PBD inh,GCN5L2 inh,PKM2 activator,VDR inhibitor,Mito fusion act,GLS inhibitor
CCOc1cc(/C=C2/C(=N)N3C(=NC2=O)SN=C3S(C)(=O)=O)ccc1OS(=O)(=O)c1ccccc1,15µM*,?,/,25µM*,-5%,23%
O=C(NC1CCCCC1)c1sc(=S)n2c1[nH]c(=O)c1ccccc12,24µM*,-7%,-56%,?,-11%,-10%
Cc1ccc2c(C(=O)CN3CCSCC3)c(C)[nH]c2c1,19µM*,4%,-4%,-22%,-7%,29%
Cc1cc(C)cc(-n2c(C)cc(C(=S)N3CCOCC3)c2C)c1,19µM*,-6%,-8%,-22%,6%,21%
COC(=O)N1C(=O)[C@@](c2ccccc2)(C2CCCCC2)N1C(=O)OC,?,-3%,0%,?,-1%,-12%
COc1cccc(CCc2ccccc2OCC(CN(C)C)OC(=O)CCC(=O)O)c1 (stereo unspecified),/,-10%,/,-5%,/,16%
CC(OC(=O)/C=C/c1ccco1)C(=O)NC1CCCCC1C (stereo unspecified),-10%,-3%,/,1%,1%,-3%
COC(=O)C1CN(S(=O)(=O)c2cc(OC)ccc2OC)CCS1 (stereo unspecified),-21%,-4%,8%,0%,-9%,-3%
O=C(Nc1ccc(F)cc1)c1ccc(COc2ccccc2)cc1,27µM*,-2%,1%,-2%,0%,-5%
FC(F)(F)c1ccccc1NC(=S)Nn1cnnc1,9.5µM*,-8%,-18%,?,6%,-18%
O=C(N=Nc1ccc(NOC(=O)c2ccccc2Br)cc1)c1ccccc1O,/,-16%,/,/,-5%,/
COCC(=O)Oc1c(Sc2ccccc2[N+](=O)[O-])c(C)nn1C(C)(C)C,12µM*,-19%,/,-22%,1%,?
O=C(Cc1nc(=O)c2ccccc2s1)Nc1ccccc1,2%,1%,-5%,-8%,0%,5%
CCOC(=O)C1CCN(C(=O)c2ccc(SC)cc2OC)CC1,30µM*,0%,1%,9%,-3%,2%
CCC1CCCCN1S(=O)(=O)c1ccc(NC(=O)c2snnc2C)cc1 (stereo unspecified),-28%,-3%,/,-4%,11%,6%
CN(C)c1ncc2nc(CCc3ccccc3)c(=O)n(CCC#N)c2n1,/,-18%,/,-17%,/,/
O=C(O)CNC(=O)CC1S/C(=N/N=C/c2ccccc2O)NC1=O (stereo unspecified),24µM*,-5%,-25%,?,13%,-17%
C[C@H](CN1CCCC1)C(=O)c1ccc(C(F)(F)F)cc1,/,/,/,/,/,-8%
Cc1ccccc1-c1nc(CS(=O)CC(=O)NCCc2ccc(Cl)cc2)c(C)o1 (stereo unspecified),19µM*,0%,/,-14%,5%,-2%
Cc1ccc(C(=O)CCS(=O)(=O)c2ccc(Br)cc2)cc1,?,?,-1%,-26%,-4%,-2%
C=CCOc1ccc(C=CC(=O)c2c(O)c(OC)c(OC)c(OC)c2OC)cc1,-8%,/,/,45µM*,/,13%
COc1ccc(NS(=O)(=O)c2ccc(F)c(Cl)c2)cn1,?,-4%,/,79µM*,4%,3%
Cc1ccc(NC(=O)CC(C)S(=O)(=O)c2ccc3c(c2)NC(=O)CO3)cc1C (stereo unspecified),24µM*,-6%,/,-2%,18%,1%
CCc1nc(SCC(=O)Nc2ccc(N(CC)CC)cc2)n[nH]1,30µM*,/,/,7%,/,0%
Oc1ccc2ccccc2c1CNc1cnc2ccccc2c1,3.4µM*,-4%,1%,-46%,-1%,/
COc1ccc(NC2c3ccccc3C(=O)N2Cc2ccco2)cc1OC (stereo unspecified),-15%,-11%,8%,-3%,1%,8%
CC(=O)NC1[C@H](O)C[C@@](O)(C(=O)O)O[C@H]1[C@H](O)[C@H](O)CO (stereo partly specified),/,-6%,/,13%,/,7%
Cc1cccc(S(=O)(=O)Nc2cccc3c2C(=O)c2ccccc2-3)c1,10%,-3%,11%,-10%,16%,-7%

# Bioassay records: PubChem BioAssay, National Center for Advancing Translational Sciences (NCATS)
